Assay [1] is described as follows: ATG_CRE_CIS: Attagene CIS-FACTORIAL HepG2 Assay for human cAMP Responsive Element (CRE) binding protein 3 (AID 2282926). To be noted: HepG2 CRE cis-reporter, Attagene multiplexed mRNA; actives raise or lower the signal. In outline: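 HepG2 cells transiently transfected with cis-element-driven multiple reporter transcription units; CRE reporter mRNA measured 24 h after dosing by RT-PCR, 6-FAM labelling, HpaI digestion and capillary electrophoresis. Bidirectional fit versus DMSO baseline.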

In assay [2] the target is CCAAT/enhancer-binding protein beta (Homo sapiens) (UniProt P17676). Briefly: ATG_C_EBP_CIS: Attagene CIS-FACTORIAL HepG2 Assay for human CCAAT/Enhancer Binding Protein (C/EBP) beta (AID 2282927). To be noted: HepG2 Attagene cis-factorial transcription factor reporter; actives raise or lower the signal. In outline:
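Transiently transfected HepG2 (MRTU library, endogenous TF-driven promoters); 24 h dosing; total RNA → oligo(dT) RT → PCR → 6-FAM primer extension → HpaI digest → CE; fit bidirectionally vs DMSO.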

Assay [3] can be described thus: ATG_CMV_CIS: Attagene CIS-FACTORIAL HepG2 Assay for human CMV (Internal Marker) (AID 2282928).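 Further: endpoint acts as a background internal control marker rather than a target.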 To be noted: HepG2 CMV promoter reporter, transcription factor profiling; actives raise or lower the signal. In outline:
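After transient transfection of HepG2 with reporter transcription units driven by cis-regulatory promoters, cells receive test chemical for 24 h. Labeled reporter amplicons, digested with HpaI, are sized and quantified by capillary electrophoresis against DMSO.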

Assay [4] is described as follows: ATG_DR4_LXR_CIS: Attagene CIS-FACTORIAL HepG2 Assay for human Liver X Receptor (LXR), DR4 submotif (AID 2282929). To be noted: HepG2 Attagene DR4 cis-reporter, mRNA transcription; actives raise or lower the signal. The method, boiled down:
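Measures endogenous transcription factor activity via a DR4-driven reporter transcript in human HepG2 cells. Compounds incubated 24 h; mRNA quantified by RT-PCR and capillary electrophoresis, analysed as gain or loss of signal versus DMSO.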

Assay [5] concerns the target Aryl hydrocarbon receptor (Homo sapiens) (UniProt P35869). Briefly: ATG_Ahr_CIS: Attagene CIS-FACTORIAL HepG2 Assay for human Aryl Hydrocarbon Receptor (Ahr) (AID 2282930). To be noted: HepG2 AhR cis-factorial reporter transcription; actives raise or lower the signal. The method, boiled down:
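Read-out: reporter mRNA quantified by RT-PCR with fluorescent primer extension and capillary electrophoresis. Human HepG2 liver cells carried transfected cis-promoter reporter units and were exposed to chemical for 24 h; gain or loss fitted relative to DMSO.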

Assay [6] can be described thus: ATG_AP_1_CIS: Attagene CIS-FACTORIAL HepG2 Assay for human Activator Protein 1 (AP-1) (AID 2282931). To be noted: HepG2 Attagene cis-factorial AP-1 reporter mRNA; actives raise or lower the signal. The method, boiled down:
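Bidirectional concentration-response fitting against DMSO controls. Underlying signal: reporter mRNA from cis-promoter constructs in transiently transfected HepG2, measured after 24 h by RT-PCR and capillary electrophoresis.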

Assay [7] in a line: ATG_AP_2_CIS: Attagene CIS-FACTORIAL HepG2 Assay for human Activator Protein 2 (AP-2) (AID 2282932). To be noted: HepG2 AP-2 cis-reporter, Attagene transcription factor profiling; actives raise or lower the signal. The method, boiled down: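 Multiplexed mRNA reporter assay in HepG2: cis-regulated units report endogenous factor activity after 24 h treatment. Fluorescence from capillary electrophoresis of RT-PCR products gives the signal, with DMSO as baseline.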

The nature of assay [8]: ATG_BRE_CIS: Attagene CIS-FACTORIAL HepG2 Assay for human Bone Morphogenetic Protein (BMP) Response Element (BRE) (AID 2282933). To be noted: HepG2 BMP response element reporter, Attagene transcription factor profiling; actives raise or lower the signal. In outline:
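After a 24 h chemical treatment, transiently transfected HepG2 cells were lysed for RNA; reporter transcripts were quantified by fluorescent RT-PCR and capillary electrophoresis, normalised to DMSO.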

In assay [9] the target is Transcription factor E2F1 (Homo sapiens) (UniProt Q01094). Description: ATG_E2F_CIS: Attagene CIS-FACTORIAL HepG2 Assay for human E2F Transcription Factor 1 (AID 2282935). To be noted: HepG2 Attagene cis-reporter, E2F reporter RNA transcripts; actives raise or lower the signal. The method, boiled down:
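Measures reporter transcript levels via RT-PCR with capillary electrophoresis detection in HepG2 cells harboring cis-regulated reporter units; 24 h post-dose; bidirectional curve fitting with DMSO as baseline.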

Assay [10] is described as follows: ATG_E_Box_CIS: Attagene CIS-FACTORIAL HepG2 Assay for human Enhancer Box (E-box) (AID 2282936). To be noted: HepG2 E-box cis-reporter transcription, actives raise or lower the signal. In outline:
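First, HepG2 cells receive multiple cis-regulated reporter constructs by transient transfection. Next, chemicals are applied for 24 h. Finally, reporter mRNA is quantified via RT-PCR and capillary electrophoresis, with DMSO as baseline.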

Assay [11] is described as follows: ATG_M_61_CIS: Attagene CIS-FACTORIAL HepG2 Assay for M61 Transcription Factor (Internal Marker) (AID 2282937). To be noted: HepG2 Attagene CIS-FACTORIAL M61 internal marker reporter; actives raise or lower the signal. The method, boiled down:
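Fluorescence from labelled cDNA fragments, separated by capillary electrophoresis, quantifies reporter induction. HepG2 cells bearing transiently transfected cis-promoter MRTUs were incubated with test chemical for 24 h; DMSO defined baseline for gain/loss fitting.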

The nature of assay [12]: ATG_EGR_CIS: Attagene CIS-FACTORIAL HepG2 Assay for human Early Growth Response 1 (EGR1) (AID 2282938). To be noted: HepG2 Attagene CIS-FACTORIAL EGR reporter mRNA; actives raise or lower the signal. The method, boiled down: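 Cell-based multiplex transcription assay: HepG2 carrying transfected cis-element reporter units, 24 h chemical treatment. Fluorescence from capillary electrophoresis of RT-PCR products gives mRNA levels; fitting is bidirectional relative to DMSO.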

The nature of assay [13]: ATG_M_19_CIS: Attagene CIS-FACTORIAL HepG2 Assay for M19 Transcription Factor (Internal Marker) (AID 2282939). To be noted: HepG2 Attagene CIS-FACTORIAL M19 internal marker reporter; actives raise or lower the signal. The method, boiled down: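 In this multiplexed cell assay, transiently transfected HepG2 reporter units report endogenous transcription-factor activity; after 24 hours of treatment, labelled reporter cDNA fragments are quantified by capillary electrophoresis and fitted bidirectionally against DMSO.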

Assay [14] in a line: ATG_Ets_CIS: Attagene CIS-FACTORIAL HepG2 Assay for human Erythroblast Transformation Specific (ETS) (AID 2282941). To be noted: HepG2 ETS cis-reporter transcription, actives raise or lower the signal. The method, boiled down:
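Human HepG2 hepatoma cells were transiently transfected with promoter-driven reporter constructs and treated for 24 hours. Reporter transcripts were quantified by RT-PCR with fluorescent primer extension; bidirectional curve fitting used DMSO as reference.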

In assay [15] the target is Hepatocyte nuclear factor 3-beta (Homo sapiens) (UniProt Q9Y261). Briefly: ATG_FoxA2_CIS: Attagene CIS-FACTORIAL HepG2 Assay for human Forkhead box A2 (FOXA2) (AID 2282942). To be noted: HepG2 cis-reporter transcription factor activity, 24 h; actives raise or lower the signal. The method, boiled down:
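In transiently transfected human HepG2 cells, promoter-driven reporter mRNA levels after 24 h chemical exposure are determined via RT-PCR with capillary electrophoresis. DMSO serves as baseline for bidirectional fitting.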

Assay [16] in a line: ATG_FoxO_CIS: Attagene CIS-FACTORIAL HepG2 Assay for human Forkhead box O (FoxO) (AID 2282943). To be noted: HepG2 Attagene cis-reporter, FoxO element, mRNA; actives raise or lower the signal. In outline:
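Read-out: fluorescence of 6-FAM-labelled reporter cDNA fragments resolved by capillary electrophoresis. Transiently transfected HepG2 cells were dosed for 24 h; activity fitted in both directions relative to DMSO controls.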

The nature of assay [17]: ATG_GATA_CIS: Attagene CIS-FACTORIAL HepG2 Assay for human GATA Binding Protein (AID 2282944). To be noted: HepG2 GATA cis-element reporter, Attagene multiplex mRNA; actives raise or lower the signal. The method, boiled down:
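Measures endogenous transcription factor-driven reporter mRNA in HepG2 cells transiently carrying cis-regulated constructs. 24 h dosing; RNA via oligo(dT) reverse transcription, PCR, HpaI digestion, capillary electrophoresis; fitted relative to DMSO.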

Assay [18] in a line: ATG_GLI_CIS: Attagene CIS-FACTORIAL HepG2 Assay for human Zinc Finger Protein GLI1 (AID 2282945). To be noted: HepG2, Attagene cis-factorial reporter mRNA, GLI element; actives raise or lower the signal. In outline: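 Transiently transfected HepG2 cells report endogenous transcription factor activity via cis-element-driven reporter units. After 24 h compound exposure, reporter mRNA was measured by RT-PCR with capillary electrophoresis; bidirectional fitting against DMSO baseline.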

Assay [19] concerns the target Bile acid receptor (Homo sapiens) (UniProt Q96RI1). Briefly: ATG_IR1_CIS: Attagene CIS-FACTORIAL HepG2 Assay for human Nuclear Receptor Subfamily 1 Group H Member 4 (NR1H4), IR1 submotif (AID 2282946). To be noted: IR1 reporter transcription, actives raise or lower the signal. In outline:
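HepG2 cells transiently transfected with multiple cis-promoter-driven reporter units to measure endogenous transcription factor activity; 24 h exposure. Reporter mRNA read by RT-PCR, FAM labelling, HpaI digestion and capillary electrophoresis. Bidirectional fit versus DMSO.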

Structures are written as SMILES. Active and inactive are the calls of the source. How the source made its calls: active means hit-call score of the fitted dose curve at least 0.9, where 1 is the maximum; inactive means score below 0.9.

For orientation: AC50 means the concentration giving half of the maximal activity seen.

Sequence of Hepatocyte nuclear factor 3-beta (Homo sapiens) (Q9Y261 whole entry, looked up): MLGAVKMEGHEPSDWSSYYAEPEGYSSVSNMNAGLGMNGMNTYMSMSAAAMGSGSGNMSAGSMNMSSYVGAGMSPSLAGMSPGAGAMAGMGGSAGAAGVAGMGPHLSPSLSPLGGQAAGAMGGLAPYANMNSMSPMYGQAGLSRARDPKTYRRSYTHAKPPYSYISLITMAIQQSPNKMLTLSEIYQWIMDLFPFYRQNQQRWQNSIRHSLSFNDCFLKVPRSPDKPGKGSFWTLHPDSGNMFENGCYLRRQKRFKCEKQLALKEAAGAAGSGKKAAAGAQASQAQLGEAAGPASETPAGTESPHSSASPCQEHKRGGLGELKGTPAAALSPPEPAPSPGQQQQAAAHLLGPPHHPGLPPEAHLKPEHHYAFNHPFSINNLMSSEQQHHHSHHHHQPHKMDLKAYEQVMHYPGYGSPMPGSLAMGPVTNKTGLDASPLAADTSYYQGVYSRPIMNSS
Sequence of Transcription factor E2F1 (Homo sapiens) (Q01094 whole entry, looked up): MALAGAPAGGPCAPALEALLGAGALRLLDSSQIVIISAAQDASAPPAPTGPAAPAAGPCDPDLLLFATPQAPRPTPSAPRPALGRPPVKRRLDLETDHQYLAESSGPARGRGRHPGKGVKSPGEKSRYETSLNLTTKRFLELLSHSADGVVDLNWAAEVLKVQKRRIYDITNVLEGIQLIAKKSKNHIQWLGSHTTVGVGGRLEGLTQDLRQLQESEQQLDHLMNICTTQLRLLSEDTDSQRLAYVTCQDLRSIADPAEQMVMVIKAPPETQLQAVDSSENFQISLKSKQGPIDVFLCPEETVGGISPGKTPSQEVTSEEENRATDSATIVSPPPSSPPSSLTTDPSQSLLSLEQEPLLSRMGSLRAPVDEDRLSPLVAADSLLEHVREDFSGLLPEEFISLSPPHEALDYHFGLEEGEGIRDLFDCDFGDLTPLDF
Sequence of Aryl hydrocarbon receptor (Homo sapiens) (P35869 whole entry, looked up): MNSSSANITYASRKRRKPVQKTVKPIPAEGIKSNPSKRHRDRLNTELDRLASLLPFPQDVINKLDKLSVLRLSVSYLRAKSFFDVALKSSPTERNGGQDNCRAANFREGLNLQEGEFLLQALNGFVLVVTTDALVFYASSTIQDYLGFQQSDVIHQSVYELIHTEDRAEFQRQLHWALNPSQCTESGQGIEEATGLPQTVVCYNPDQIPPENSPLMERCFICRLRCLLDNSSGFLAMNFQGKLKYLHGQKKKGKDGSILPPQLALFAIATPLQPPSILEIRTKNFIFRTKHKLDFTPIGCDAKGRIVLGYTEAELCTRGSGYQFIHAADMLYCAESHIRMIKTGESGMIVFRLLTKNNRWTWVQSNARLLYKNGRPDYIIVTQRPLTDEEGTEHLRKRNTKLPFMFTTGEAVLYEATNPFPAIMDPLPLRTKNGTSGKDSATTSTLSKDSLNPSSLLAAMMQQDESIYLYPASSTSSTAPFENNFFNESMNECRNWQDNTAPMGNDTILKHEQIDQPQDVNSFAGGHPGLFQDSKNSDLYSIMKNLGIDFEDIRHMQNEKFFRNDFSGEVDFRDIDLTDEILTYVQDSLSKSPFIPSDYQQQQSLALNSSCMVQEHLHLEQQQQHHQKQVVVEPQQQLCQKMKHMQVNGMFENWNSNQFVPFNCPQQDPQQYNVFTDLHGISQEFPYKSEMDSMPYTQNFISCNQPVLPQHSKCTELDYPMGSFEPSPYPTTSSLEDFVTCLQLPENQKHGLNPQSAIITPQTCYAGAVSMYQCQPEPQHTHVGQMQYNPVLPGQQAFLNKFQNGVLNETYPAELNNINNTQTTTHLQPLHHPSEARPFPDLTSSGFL
Sequence of CCAAT/enhancer-binding protein beta (Homo sapiens) (P17676 whole entry, looked up): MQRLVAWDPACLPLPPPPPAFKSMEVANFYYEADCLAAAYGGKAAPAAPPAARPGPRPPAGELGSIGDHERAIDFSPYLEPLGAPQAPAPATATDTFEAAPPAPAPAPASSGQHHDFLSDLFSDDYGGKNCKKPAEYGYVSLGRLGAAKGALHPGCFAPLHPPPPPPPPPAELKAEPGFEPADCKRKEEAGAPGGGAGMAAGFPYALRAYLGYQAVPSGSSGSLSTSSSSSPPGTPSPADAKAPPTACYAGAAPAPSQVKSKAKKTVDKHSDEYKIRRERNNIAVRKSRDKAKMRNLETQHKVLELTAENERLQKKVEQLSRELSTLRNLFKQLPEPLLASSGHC
Sequence of Bile acid receptor (Homo sapiens) (Q96RI1 whole entry, looked up): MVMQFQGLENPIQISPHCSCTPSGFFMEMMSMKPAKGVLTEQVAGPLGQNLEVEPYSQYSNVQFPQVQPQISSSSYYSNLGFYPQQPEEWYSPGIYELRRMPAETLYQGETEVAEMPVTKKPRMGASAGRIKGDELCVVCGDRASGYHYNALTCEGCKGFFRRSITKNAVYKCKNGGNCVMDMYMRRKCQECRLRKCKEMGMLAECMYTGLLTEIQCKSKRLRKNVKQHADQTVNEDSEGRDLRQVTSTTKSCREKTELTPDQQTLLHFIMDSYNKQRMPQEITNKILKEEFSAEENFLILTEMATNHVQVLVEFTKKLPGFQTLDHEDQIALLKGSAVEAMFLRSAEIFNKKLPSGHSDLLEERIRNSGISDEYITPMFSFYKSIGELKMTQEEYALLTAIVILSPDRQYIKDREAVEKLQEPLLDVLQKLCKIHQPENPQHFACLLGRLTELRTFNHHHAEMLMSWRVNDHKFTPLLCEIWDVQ

For the compound `C=CCCCCCCCCCCCC`, the compound was called inactive in [1], in [2], in assay [5], in assay [6], in assay [7] and in assay [8]. Further, the compound was called inactive in assay [9], in assay [10], in assay [11], in [12], in assay [13] and in assay [14]. The compound was called inactive in assay [15], in assay [16], in assay [17], in assay [18] and in assay [19]. For the same compound, the concentration at half-maximal activity (AC50) in assay [3] was 100 µM (active); in assay [4], 177 µM (active).
With `CC(=O)OC1CC(C)OC(C)O1` (stereo not given), the result in [1], in [2], in [3], in assay [4], in assay [5] and in assay [6] was inactive. In addition, the outcome in [7], in assay [8], in assay [9], in assay [10], in [11] and in assay [12] was inactive. In addition, the compound was classed as inactive in assay [13], in assay [14], in assay [15], in assay [16], in assay [17] and in assay [18]. Besides, in assay [19], the compound was called inactive.
As to `CC(C)COC(=O)CCCCC(=O)OCC(C)C`, the outcome in [1], in [2], in assay [3], in [4], in [5] and in [6] was inactive. In addition, the compound was called inactive in assay [7], in assay [8], in assay [9], in [10], in assay [11] and in [12]. In addition, the compound was called inactive in assay [13], in [14], in assay [15], in [16], in assay [17] and in assay [18]. Besides, in assay [19], the outcome was inactive.
In the case of `CC(C)(O)c1ccc(CNC(=O)c2cccnc2Oc2ccc(F)cc2)cc1`, the outcome in assay [1], in assay [2], in assay [3], in [6], in assay [7] and in [8] was inactive. The compound was classed as inactive in [9], in [10], in assay [11], in assay [12], in [13] and in assay [14]. The compound was classed as inactive in assay [15], in [16], in [17] and in assay [18]. Besides, the concentration at half-maximal activity (AC50) in [4] is 0.184 µM (active).
For the compound `CC(COCC(C)OC(=O)c1ccccc1)OC(=O)c1ccccc1` (stereo not given), the compound was called inactive in assay [1], in assay [2], in assay [3], in assay [4], in assay [5] and in assay [6]. In addition, the call in assay [7], in assay [8], in assay [9], in [10], in assay [11] and in assay [12] was inactive. In addition, the compound was classed as inactive in [13], in [14], in assay [15], in assay [16], in [17] and in assay [18]. For the same compound, in [19], the call was inactive.
As for `S=c1[nH]c2ccccc2s1`, the call in [1], in [2], in assay [4], in [7], in assay [9] and in [10] was inactive. For the same compound, the compound was classed as inactive in assay [11], in assay [12], in assay [13], in assay [14], in assay [15] and in [16]. For the same compound, the call in assay [17], in assay [18] and in [19] was inactive. Moreover, the concentration at half-maximal activity (AC50) in assay [3] was 100 µM (active); in assay [6], 19.8 µM (active); in assay [8], 7.98 µM (active).
For the compound `Cn1cnc2c1c(=O)[nH]c(=O)n2C`, the compound was classed as inactive in assay [1], in assay [2], in assay [3], in assay [4], in assay [5] and in [6]. The call in assay [7], in assay [8], in [9], in assay [10], in assay [11] and in [12] was inactive. For the same compound, the result in [13], in assay [14], in assay [15], in assay [16], in assay [17] and in assay [18] was inactive. The call in assay [19] was inactive.

For the origin of these results see PubChem BioAssay (EPA / NIEHS).
